Laboratory results taken from PubChem BioAssay.
Active and inactive are the calls of the source.

Assays:
[1] = binders of probe aFSTL3 on microarray, primary screen, stem cell growth factor project, biochemical, small-molecule microarray, fluorescence 635/667 (AID 1064); conditions: higher = more signal;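 note: measures binding of the biotinylated anti-FSTL3 antibody to printed compounds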
[2] = binders from COS7 lysate, DM2A8 probe, primary screen, torsin A project, cell lysate, small-molecule microarray, fluorescence 635/667 (AID 1065); conditions: higher = more signal, COS7 lysate expressing mutant human TOR1A
[3] = binders of probe aFGF2 on microarray, primary screen, stem cell growth factor project, biochemical, small-molecule microarray, fluorescence 635/667 (AID 1067); conditions: higher = more signal;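 note: measures binding of biotinylated aFGF2 protein to printed compounds on slides; z-score merges feature fluorescence and signal-to-noise across triplicate slides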
[4] = binders of probe aFGF10 on microarray, primary screen, stem cell growth factor project, biochemical, small-molecule microarray, fluorescence 635/667 (AID 1071); conditions: higher = more signal;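 note: score merges 667 nm spot intensity and signal to noise from triplicate slides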
[5] = molecular target: Neurogenic locus notch homolog protein 2 (Homo sapiens) (UniProt Q04721); assay: Notch2 binders on small-molecule microarrays, primary screen, biochemical, small-molecule microarray, 635 nm fluorescence, stem cell growth factors (AID 1073); conditions: Notch2 binding, higher = more signal
[6] = molecular target: Pro-neuregulin-1, membrane-bound isoform (Homo sapiens) (UniProt Q02297); assay: NRG1 binders on small-molecule microarrays, primary screen, psychiatric disease protein project, biochemical, small-molecule microarray, fluorescence 635/667 (AID 1075); conditions: NRG1 binding, 635 nm fluorescence, higher = more signal;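 note: score combines 667 nm spot fluorescence with signal to noise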
[7] = test system: Neuregulin-1 EGF-like domain; assay: binders of neuregulin-1 EGF-like domain, primary screen, biochemical, small-molecule microarray, 635 nm fluorescence (AID 1081); conditions: small-molecule microarray binding, higher = more signal;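 note: binding of the protein to compounds printed on small-molecule microarray slides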
[8] = FRG1 promoter luciferase signal modulators, primary screen, FRG1 inhibition for FSHD, cell-based, C2C12 myotubes, firefly/Renilla luciferase, luminescence (AID 1084); conditions: higher = more signal, called active from +8 up or from −8 down
[9] = binders of probe aFST on microarray, primary screen, stem cell growth factor project, biochemical, small-molecule microarray, fluorescence 635/667 (AID 1086); conditions: higher = more signal;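 note: score merges 667 nm fluorescence with signal-to-noise of each printed compound spot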
[10] = binders of probe aHhip on microarray, primary screen, stem cell growth factor project, biochemical, small-molecule microarray, fluorescence 635/667 (AID 1087); conditions: higher = more signal;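 note: score merges spot fluorescence at 667nm with spot signal to noise ratio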
[11] = test system: PRMT1 (protein arginine N-methyltransferase 1); assay: PRMT1 binders on small-molecule microarrays, primary screen, biochemical, small-molecule microarray, 635 nm fluorescence (AID 1088); conditions: small-molecule microarray binding, higher = more signal;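 note: binding of Prmt1 protein to compounds spotted on small-molecule microarray slides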
[12] = yeast growth modulation, basal conditions, primary screen, YJM789 clinical isolate, OD600, 24 h (AID 1089);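 note: growth of clinical yeast isolate S. cerevisiae YJM 789 seeded 1000 cells per well; test concentration not given here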; conditions: S. cerevisiae YJM789 growth, higher = more signal, called active from +8 up or from −8 down
[13] = fission yeast growth modulation, primary screen, strain 972, OD600, 24 h, no modulator (AID 1090);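 note: basal condition with compound alone and no growth modifier present; test concentration not given here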; conditions: S. pombe 972 growth, higher = more signal, called active from +8 up or from −8 down
[14] = S. cerevisiae growth modulation with rapamycin, primary screen, strain BY4716, OD600, 96 h (AID 1091); conditions: higher = more signal, called active from +8 up or from −8 down; note: test concentration not given here
[15] = molecular target: Torsin-1A-interacting protein 2 (Homo sapiens) (UniProt Q8NFQ8); assay: LULL1 binders on small-molecule microarray, primary screen, cell lysate, human LULL1 lysate, 635/667 nm fluorescence (AID 1092); conditions: hLULL1 lysate binding, 635 nm fluorescence, higher = more signal;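 note: probe is lysate of COS7 cells overexpressing human LULL1; score merges per-feature 667 nm fluorescence with signal-to-noise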
[16] = E. coli growth modulation, two-sided OD650, primary screen, E. coli filamentation project, strain DRC41, 24 h (AID 1093); conditions: OD650, 24 h, higher = more signal, called active from +8 up or from −8 down;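 note: MC1000 strain lacking acrAB efflux and sulA so SOS filamentation is blocked; test concentration not given here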
[17] = small-molecule microarray binders of probe aLefty2, primary screen, biochemical, biotinylated probe, 635/667 nm fluorescence (AID 1094); conditions: higher = more signal;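 note: score merges spot fluorescence near 667 nm with spot signal-to-noise ratio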
[18] = test system: Noggin (protein binding on small-molecule microarray); assay: Noggin binders on small-molecule microarray, primary screen, biochemical, 635/667 nm fluorescence (AID 1095); conditions: 635 nm fluorescence, higher = more signal;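 note: score merges 667 nm feature fluorescence with signal to noise over triplicate slides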
[19] = molecular target: Neurogenic locus notch homolog protein 3 (Homo sapiens) (UniProt Q9UM47); assay: NOTCH3 binders on small-molecule microarray, primary screen, biochemical, 635/667 nm fluorescence (AID 1096); conditions: NOTCH3 binding, 635 nm fluorescence, higher = more signal
[20] = small-molecule microarray binders of probe aEGFR, primary screen, biochemical, biotinylated probe, 635/667 nm fluorescence (AID 1097); conditions: higher = more signal;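 note: probe is a biotinylated anti-EGFR antibody binding compounds printed on slides; score combines fluorescence near 667 nm and signal to noise of each spot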

Torsin-1A-interacting protein 2 (Homo sapiens), sequence (Q8NFQ8 whole entry, looked up): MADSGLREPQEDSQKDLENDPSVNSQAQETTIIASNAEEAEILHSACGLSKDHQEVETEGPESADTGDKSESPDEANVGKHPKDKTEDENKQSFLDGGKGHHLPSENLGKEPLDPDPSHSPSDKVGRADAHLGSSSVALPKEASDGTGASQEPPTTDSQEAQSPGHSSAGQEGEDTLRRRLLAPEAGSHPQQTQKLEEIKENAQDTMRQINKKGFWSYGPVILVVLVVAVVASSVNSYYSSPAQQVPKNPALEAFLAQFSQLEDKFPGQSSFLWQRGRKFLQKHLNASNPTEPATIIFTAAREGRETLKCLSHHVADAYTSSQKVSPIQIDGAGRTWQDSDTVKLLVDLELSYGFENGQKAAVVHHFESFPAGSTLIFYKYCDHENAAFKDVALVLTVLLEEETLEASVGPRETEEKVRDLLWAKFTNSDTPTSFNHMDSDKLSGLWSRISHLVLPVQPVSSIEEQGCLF
Neurogenic locus notch homolog protein 3 (Homo sapiens), sequence (Q9UM47 whole entry, looked up): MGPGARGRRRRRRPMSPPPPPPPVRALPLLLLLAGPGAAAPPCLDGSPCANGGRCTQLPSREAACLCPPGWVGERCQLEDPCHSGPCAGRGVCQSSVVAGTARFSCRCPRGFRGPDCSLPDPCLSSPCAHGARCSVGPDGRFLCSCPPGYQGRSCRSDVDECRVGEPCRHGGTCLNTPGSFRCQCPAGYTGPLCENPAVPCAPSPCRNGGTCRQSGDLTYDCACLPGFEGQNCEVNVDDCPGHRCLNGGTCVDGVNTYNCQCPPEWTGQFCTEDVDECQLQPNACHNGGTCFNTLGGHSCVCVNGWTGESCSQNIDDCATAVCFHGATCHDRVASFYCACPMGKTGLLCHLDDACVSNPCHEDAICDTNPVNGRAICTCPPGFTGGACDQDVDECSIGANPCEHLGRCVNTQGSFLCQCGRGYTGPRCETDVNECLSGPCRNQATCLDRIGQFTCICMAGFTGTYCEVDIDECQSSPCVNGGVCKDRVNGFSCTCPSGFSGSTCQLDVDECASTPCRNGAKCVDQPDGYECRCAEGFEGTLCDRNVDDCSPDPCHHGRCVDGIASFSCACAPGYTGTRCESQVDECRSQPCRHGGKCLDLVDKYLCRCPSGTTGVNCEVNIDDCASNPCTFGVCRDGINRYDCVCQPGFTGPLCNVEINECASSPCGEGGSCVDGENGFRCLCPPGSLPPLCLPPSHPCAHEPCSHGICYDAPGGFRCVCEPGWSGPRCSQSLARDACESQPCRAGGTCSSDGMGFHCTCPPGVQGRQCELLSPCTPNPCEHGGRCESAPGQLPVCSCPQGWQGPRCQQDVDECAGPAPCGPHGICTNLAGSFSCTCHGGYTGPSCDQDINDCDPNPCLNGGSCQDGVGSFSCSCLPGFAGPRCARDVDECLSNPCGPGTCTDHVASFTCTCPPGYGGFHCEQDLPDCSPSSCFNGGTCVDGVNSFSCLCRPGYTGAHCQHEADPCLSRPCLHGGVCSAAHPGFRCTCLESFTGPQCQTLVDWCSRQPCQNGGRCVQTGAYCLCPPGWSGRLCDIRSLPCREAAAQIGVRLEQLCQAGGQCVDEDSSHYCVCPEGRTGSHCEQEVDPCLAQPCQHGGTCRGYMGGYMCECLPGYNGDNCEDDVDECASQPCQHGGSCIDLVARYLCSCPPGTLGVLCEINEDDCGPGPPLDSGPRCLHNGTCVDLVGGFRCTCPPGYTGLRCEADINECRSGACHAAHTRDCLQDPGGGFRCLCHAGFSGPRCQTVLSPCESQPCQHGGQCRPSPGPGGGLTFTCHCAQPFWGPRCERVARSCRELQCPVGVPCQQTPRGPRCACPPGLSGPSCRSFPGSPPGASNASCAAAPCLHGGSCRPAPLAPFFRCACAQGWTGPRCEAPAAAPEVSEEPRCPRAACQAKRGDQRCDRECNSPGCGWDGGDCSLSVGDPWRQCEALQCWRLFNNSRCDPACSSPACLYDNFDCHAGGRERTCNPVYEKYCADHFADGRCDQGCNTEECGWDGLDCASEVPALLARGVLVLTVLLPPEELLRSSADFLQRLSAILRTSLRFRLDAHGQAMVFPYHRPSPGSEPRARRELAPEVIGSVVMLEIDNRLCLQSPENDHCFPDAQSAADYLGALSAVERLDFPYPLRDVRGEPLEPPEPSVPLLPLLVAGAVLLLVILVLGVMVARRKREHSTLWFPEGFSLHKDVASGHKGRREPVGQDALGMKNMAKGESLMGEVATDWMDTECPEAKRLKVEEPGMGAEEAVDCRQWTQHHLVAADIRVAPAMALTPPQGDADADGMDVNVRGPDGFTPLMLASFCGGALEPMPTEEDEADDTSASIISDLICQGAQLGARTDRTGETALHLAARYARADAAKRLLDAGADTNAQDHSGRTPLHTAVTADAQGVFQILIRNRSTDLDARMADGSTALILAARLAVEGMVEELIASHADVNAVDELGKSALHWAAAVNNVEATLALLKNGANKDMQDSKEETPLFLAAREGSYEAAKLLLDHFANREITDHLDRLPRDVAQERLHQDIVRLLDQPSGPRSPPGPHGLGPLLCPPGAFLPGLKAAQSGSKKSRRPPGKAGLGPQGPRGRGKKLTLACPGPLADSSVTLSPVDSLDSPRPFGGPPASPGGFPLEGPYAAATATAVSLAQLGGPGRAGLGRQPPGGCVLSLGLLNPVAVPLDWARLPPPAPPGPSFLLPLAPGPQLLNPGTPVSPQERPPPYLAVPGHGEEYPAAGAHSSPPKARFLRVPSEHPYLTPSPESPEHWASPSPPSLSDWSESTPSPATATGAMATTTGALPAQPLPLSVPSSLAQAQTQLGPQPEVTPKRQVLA
Pro-neuregulin-1, membrane-bound isoform (Homo sapiens), sequence (Q02297 whole entry, looked up, the tested form may be a part, canonical isoform): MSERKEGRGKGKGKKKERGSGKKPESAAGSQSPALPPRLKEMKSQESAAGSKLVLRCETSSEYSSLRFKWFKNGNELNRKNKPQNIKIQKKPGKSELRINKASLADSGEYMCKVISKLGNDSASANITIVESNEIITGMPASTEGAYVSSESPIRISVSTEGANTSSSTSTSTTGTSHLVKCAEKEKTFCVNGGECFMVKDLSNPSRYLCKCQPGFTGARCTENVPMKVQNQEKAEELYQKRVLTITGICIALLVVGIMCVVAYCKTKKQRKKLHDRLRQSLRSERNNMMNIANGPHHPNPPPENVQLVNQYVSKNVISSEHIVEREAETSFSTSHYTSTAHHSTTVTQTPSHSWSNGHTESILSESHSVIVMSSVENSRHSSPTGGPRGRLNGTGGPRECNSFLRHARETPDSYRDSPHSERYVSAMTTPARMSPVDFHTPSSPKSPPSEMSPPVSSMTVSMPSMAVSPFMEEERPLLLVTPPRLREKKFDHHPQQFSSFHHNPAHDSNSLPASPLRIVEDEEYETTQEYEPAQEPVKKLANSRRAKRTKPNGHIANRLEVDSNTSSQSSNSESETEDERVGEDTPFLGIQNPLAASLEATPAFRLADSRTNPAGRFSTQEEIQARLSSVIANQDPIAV

Row | SMILES | composite z-score [1] | composite z-score [2] | composite z-score [3] | composite z-score [4] | composite z-score [5] | composite z-score [6] | composite z-score [7] | z-score [8] | composite z-score [9] | composite z-score [10] | composite z-score [11] | z-score [12] | z-score [13] | z-score [14] | composite z-score [15] | z-score [16] | composite z-score [17] | composite z-score [18] | composite z-score [19] | composite z-score [20]
1 | CC(C)C[C@@H]1NC(=O)[C@@H]2C[C@H](C(=O)NCCCCCCNC(=O)CS)[C@H](c3ccc(O)cc3)N2C1=O | -0.0857 | 1.48 | -0.0202 | 0.938 | 0.604 | 1.35 | 1.37 | 0.0812 (inactive) | 0.694 | -0.0346 | 1.53 | 0.279 (inactive) | 0.101 (inactive) | 0.971 (inactive) | 2.93 | 1.27 (inactive) | 0.0277 | 1.26 | 1.11 | 0.0886
2 | CC(C)C[C@H]1NC(=O)CNC(=O)[C@@]23C(=O)N[C@@H](Cc4ccccc4)C2[C@H](C)[C@@]2(C)O[C@H]2C3/C=C/C/C=C\CNC1=O (stereo not given in full) | -0.564 | 0.11 | -0.159 | 0.582 | -0.222 | 0.205 | 0.598 | 1.81 (inactive) | 0.136 | -0.0121 | 1.08 | -0.599 (inactive) | 0.189 (inactive) | -0.612 (inactive) | 0.921 | -0.743 (inactive) | -0.157 | 0.104 | 0.713 | -0.105
3 | COc1ccc(C(=O)Nc2ccc(CN3C(=O)[C@@]4(O[C@@H](CC(=O)N(CCO)Cc5ccccc5)[C@H]([Si](C)(C)c5ccc(OC)cc5)[C@H]4C)c4ccccc43)cc2)cc1 | -0.0679 | 0.378 | -0.135 | 0.086 | -0.769 | 0.984 | 0.921 | -2.13 (inactive) | -0.263 | -0.0074 | 0.783 | -0.884 (inactive) | -0.504 (inactive) | 1.94 (inactive) | 1.5 | 1.68 (inactive) | -0.116 | 1.55 | 0.217 | 0.0326
4 | COC(=O)Cn1c(C(=O)N(C)C)cc2c1C[C@H]1CN(C(=O)c3ccccc3)[C@@](Cc3ccccc3)(C(=O)OC)[C@@H]21 | -0.215 | -0.365 | -0.0493 | 0.0707 | 1.47 | 1.5 | 0.641 | 1.5 (inactive) | 0.0747 | 0.12 | -0.858 | -0.561 (inactive) | -0.103 (inactive) | -0.207 (inactive) | 1.36 | -0.537 (inactive) | 0.0022 | 0.449 | 0.0571 | 0.25
5 | COc1ccc([Si](C)(C)[C@H]2[C@H](CC(=O)N3CCC[C@H]3CO)O[C@@]3(C(=O)N(C)c4ccccc43)[C@@H]2C)cc1 | 0.735 | 0.384 | -0.0375 | -0.0959 | -0.711 | 0.63 | 1.4 | -0.0568 (inactive) | 0.324 | 0.394 | 0.969 | -0.42 (inactive) | -0.134 (inactive) | -0.401 (inactive) | 0.757 | -0.735 (inactive) | -0.0258 | 1.85 | 0.207 | -0.151
6 | C=C(C(=O)CC[C@@H](OC(=O)c1ccccc1-c1ccccc1C(=O)O)c1cccc(OCCO)c1)C(C)C | -0.308 | 2.23 | -0.0577 | 1.22 | 0.234 | 0.535 | -0.141 | 0.345 (inactive) | -0.156 | 0.154 | 1.46 | 0.433 (inactive) | -0.0072 (inactive) | -0.641 (inactive) | -0.104 | 0.355 (inactive) | -0.118 | 0.782 | 0.164 | -0.182
7 | CCOC(=O)C[C@H]1[C@H](OC(=O)c2ccc(-c3ccccc3)cc2)[C@@H](NC(=O)c2ccc(-c3ccccc3)cc2)c2cc(OCCCO)ccc2N1C(=O)c1ccccc1 | -0.326 | 0.254 | -0.0317 | 0.573 | 0.528 | 0.534 | 0.905 | -0.281 (inactive) | 0.627 | -0.213 | 1.26 | 0.495 (inactive) | 0.785 (inactive) | 1.3 (inactive) | 1.69 | -0.783 (inactive) | -0.275 | 0.253 | 1.07 | -0.183
8 | C=CC[C@@]1(C(=O)NCCCOC)N=C(c2ccc(OCCCO)cc2)O[C@@H]1c1ccccc1CN=[N+]=[N-] | 0.227 | -0.448 | 0.106 | 0.744 | 1.43 | 1.79 | 1.03 | -1.97 (inactive) | 1.25 | -0.105 | 1.55 | -0.759 (inactive) | -0.0094 (inactive) | -0.966 (inactive) | 2.35 | 1.1 (inactive) | 0.258 | 1.01 | 1.12 | 0.0914
9 | COCCOC(=O)N1C(=O)[C@@]2(c3cc(C#CC4=CCCCC4)ccc31)[C@H](c1ccc(O)cc1)N1[C@H](c3ccccc3)[C@H](c3ccccc3)OC(=O)[C@H]1[C@@H]2C(=O)N1CCc2cc(OC)c(OC)cc2C1 | -0.253 | -0.252 | -0.0824 | 0.142 | 0.454 | 0.554 | 1.11 | 0.237 (inactive) | 0.0477 | -0.0296 | 1.15 | 0.793 (inactive) | 0.244 (inactive) | 0.543 (inactive) | 2.56 | 0.0512 (inactive) | 0.0113 | 0.286 | 0.399 | -0.0065
